Only some compounds are listed: those with a hit (about 2.6% of all), similar ones and a draw of the others.
HIF-2a inh: inhibitors of HIF-2a. inhibition, % at 18.8 µM. 786-0 RCC cells HIF-2a reporter, luciferase luminescence, overnight. actives 0.72% (n = 360,000). AID 624352;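 active means inhibition of the luminescence signal of 40% or more relative to plate controls, in a single-dose primary screen at 18.75 µM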
KKLEB tox: counter-screen for CF NF-kB inhibitors: cytotoxicity | activity change (cytotoxicity), % at 5 µM | actives 0.36% (n = 360,000) | KKLEB CF airway cells viability, ATPlite luminescence, overnight; stronger effect = lower value; cells stimulated with P. aeruginosa culture filtrate;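 active means corrected activity change at or below -50% at 5 µM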
Shn3 3UTR inh: inhibitors of Schnurri-3 3'UTR reporter in osteoblasts; inhibition, % at 12.5 µM; Clone20 osteoblast Shn3 3'UTR firefly luciferase, 24 h; actives 0.52% (n = 360,000); AID 588674;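 active means mean inhibition of at least 75% with every replicate also reaching 75%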
CF NFkB block: blocks PAF-induced NF-kB reporter in cystic fibrosis cells. inhibition, % at 5 µM. actives 0.86% (n = 360,000). KKLEB NF-kB-GFP reporter, GFP fluorescence overnight;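 active means at least 50% inhibition at 5 µM, scaled per plate between neutral and stimulator controls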;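 further: PAF is a Pseudomonas aeruginosa culture filtrate used as stimulus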
Peg3 prom inh: inhibitors of Peg3 promoter. inhibition, % at 20 µM. HeLa PEG-Prom luciferase reporter, luminescence, overnight. actives 1.7% (n = 360,000). AID 588405;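 active means inhibition of at least 50% at 20 µM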
Each line names hits and unclear results; the compound was inactive in the other large screens.

Nc1ccc(-c2nc3ccc(N)cc3s2)cc1	none
CC(C)c1ccccc1NC(=O)COC(=O)c1cc([N+](=O)[O-])ccc1N1CCOCC1	none
CN(C)C(CNC(=S)Nc1ccccc1Cl)c1cccnc1 (stereo not drawn)	none
CN(C)c1ccc(Nc2nc(N)c([N+](=O)[O-])c(N3CCOCC3)n2)cc1	Peg3 prom inh 52
CC(C)N(CC(=O)Nc1ccc(Cl)cc1C(F)(F)F)C(=O)CCl	Peg3 prom inh 64.9
CN(C)CCNC(=O)c1cccc2nc3c(ccc4ccccc43)nc12	Peg3 prom inh 98.3
COc1ccc(-n2ncc3c(N4CCN(c5cccc(C)c5C)CC4)ncnc32)cc1	Peg3 prom inh 68.1
CC1(C)CC(N=Cc2c(O)n(Cc3ccc4c(c3)OCO4)c(=O)c3ccccc23)CC(C)(C)N1	Peg3 prom inh 82
CN1Cc2c(N3CCOCC3)nc3sc(C#N)c(N)c3c2CC1(C)C	none
CCOC(=O)C1(C)CCN1C(=O)c1ccc(OC)c(C(F)(F)F)c1 (stereo not drawn)	none
CCN1C(=O)CC(C(C)C)N(C2CCCC2)c2nc(Nc3ccc(C(=O)NC4CCN(C)CC4)cc3OC)ncc21 (stereo not drawn)	Peg3 prom inh 66
O=C(Cn1ccc(NC(=O)OCc2ccccc2)nc1=O)NCCCN1CCCC1=O	none
O=C(CCCl)Nc1nc2c(s1)CCc1ccccc1-2	Peg3 prom inh 54.5
CC1CCN(CCCNC(=O)c2ccc3c(=O)n(Cc4ccc(Cl)cc4)c(=S)[nH]c3c2)CC1	Peg3 prom inh 114
CN(C(=O)c1cccc(NC(=O)Cc2cccc(NC(=O)C3CCCN(C(=O)C4CCCC4)C3)c2)c1)C1CC1 (stereo not drawn)	none
O=C(O)Cn1cc(/C=C/[N+](=O)[O-])c2ccccc21	none
CCCc1cc2c(cc1NC(=O)c1ccccc1Cl)OCO2	none
C=CC(C)(C)c1c2occc2c(O)c2ccc(=O)oc12	none
CN(CC(=O)Nc1cccc(F)c1)C(=O)c1cc(-c2cccs2)nn1-c1ccccc1	Peg3 prom inh 56
CCC(C)Nc1nc(N)c([N+](=O)[O-])c(Nc2ccccc2OC)n1 (stereo not drawn)	Peg3 prom inh 60
COC(=O)c1nn(-c2ccc3c(c2)OCO3)cc1O	none
CCCC(=O)NC(c1ccco1)c1cc([N+](=O)[O-])c2cccnc2c1O (stereo not drawn)	CF NFkB block 57
CCOC(=O)c1ccc(N=Nc2c(C)[nH]n(-c3ccccc3)c2=O)cc1	none
COC(=O)c1ccc(N2CC3CNC(=O)C2(C(=O)OC)N3C)cc1 (stereo not drawn)	none
c1ccc(-c2cnnc(-c3ccccn3)n2)cc1	none
COc1ccccc1-c1nnc(SC(C(=O)c2c[nH]c3ccccc23)c2ccccc2)n1C (stereo not drawn)	Peg3 prom inh 54
Cc1ccc(-c2csc(NC(=O)CSc3nc4ccccc4c(=O)n3CCCN(C)C)n2)cc1	Peg3 prom inh 69.7
COCCn1c(CCC(=O)O)nc2c1c(=O)[nH]c(=O)n2CC(C)C	none
Nc1ccccc1O	CF NFkB block 53.3
CCCCOC(=O)c1[nH]c2c(c1C)C(=O)CC(c1cc(OC)c(OC)c(OC)c1)C2 (stereo not drawn)	Shn3 3UTR inh 82
Cc1ccc(NC(=O)C(=O)NCCN2CCN(S(=O)(=O)c3ccccc3)CC2)cc1C	none
O/N=C/c1cccc[n+]1CCCCCC[n+]1ccccc1/C=N/O	none
CCOc1ccc2[nH]c3c(NCCO)ncnc3c2c1	none
CCOc1ccc2[nH]c3c(N4CCN(C(=O)c5ccco5)CC4)ncnc3c2c1	none
CC(C)c1ccc(OCC(=O)NCc2n[nH]c(=O)c3ccccc23)cc1	none
CC1=NC(=O)C(N=Nc2cccc(C(=O)O)c2)N1c1ccccc1 (stereo not drawn)	HIF-2a inh 54
CCC(=O)Nc1cccc(C(=O)/C=C/c2ccc(F)cc2)c1	Peg3 prom inh 100
CCCCCCCCCCCCCCCC[n+]1ccc(/C=N/O)cc1	HIF-2a inh 70, Peg3 prom inh 104
CCC(=O)NC(c1ccc(C)cc1)c1cc([N+](=O)[O-])c2cccnc2c1O (stereo not drawn)	Peg3 prom inh 53
CCOC(=O)c1c(NC(=O)COC(=O)c2cccc([N+](=O)[O-])c2)sc(C(=O)N(C)C)c1C	none
Cc1ccc(OCC(=O)Nc2ccc(NC(=O)c3ccccc3)c(C)c2)cc1	none

Assay outcomes as filed in PubChem.
